Data taken from PubChem BioAssay.
The source made the active and inactive calls.

Legend:
[1] = optical density shifts of acrAB sulA E. coli – strain DRC41, OD650, 48 h, E. coli filamentation inducer project, primary screen (AID 1152); settings: higher = more signal, called active from +8 up or from −8 down;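 also: E. coli MC1000 strain DRC41 lacking acrAB efflux pump and sulA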
[2] = probe aLefty1 binding on compound microarray – biochemical, small-molecule microarray, 635/667 nm fluorescence, primary screen (AID 1153); settings: higher = more signal;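 also: score merges spot fluorescence with signal-to-noise ratio from the scanned slide images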
[3] = plasmodial surface anion channel blockers, osmotic lysis – cell-based, P. falciparum Indochina, OD700, 1 h, primary screen (AID 1154); settings: P. falciparum Indochina infected RBC osmotic lysis, higher = more signal, called active from +8 up or from −8 down
[4] = plasmodial surface anion channel blockers, osmotic lysis – cell-based, P. falciparum Indochina, OD700, 2 h, primary screen (AID 1155);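 also: lysis reports solute entry through the parasite surface anion channel PSAC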; settings: P. falciparum Indochina infected erythrocytes, higher = more signal, called active from +8 up or from −8 down
[5] = changes in parasitized red cell lysis, either direction – P. falciparum Indochina, OD700, 3 h, PSAC antagonist project, primary screen (AID 1156); settings: P. falciparum-infected erythrocytes, osmotic lysis, higher = more signal, called active from +8 up or from −8 down
[6] = plasmodial surface anion channel blockers, osmotic lysis – cell-based, P. falciparum Indochina, OD700, 18 h, primary screen (AID 1157); settings: P. falciparum Indochina infected erythrocytes, osmotic lysis OD700, 18 h; higher = more signal, called active from +8 up or from −8 down
[7] = S6 kinase pathway phospho-S6 level changes – cell-based, A549, cytoblot, luminescence, serum-stimulated, primary screen (AID 1158); settings: 5 h, higher = more signal;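 also: serum-stimulated A549 lung adenocarcinoma cells; signal is phosphorylated S6 detected by cytoblot immunostaining with HRP secondary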
[8] = biological target: NADPH oxidase 2 (Homo sapiens) (UniProt P04839); assay: compounds shifting NOX2 Amplex Red fluorescence – cell-based, HEK293-NOX2, PMA-stimulated, NOX inhibitor project, primary screen (AID 1159); settings: 45 min, higher = more signal, called active from +8 up or from −8 down; also: test concentration not given here
NADPH oxidase 2 (Homo sapiens), sequence (P04839 whole entry, looked up): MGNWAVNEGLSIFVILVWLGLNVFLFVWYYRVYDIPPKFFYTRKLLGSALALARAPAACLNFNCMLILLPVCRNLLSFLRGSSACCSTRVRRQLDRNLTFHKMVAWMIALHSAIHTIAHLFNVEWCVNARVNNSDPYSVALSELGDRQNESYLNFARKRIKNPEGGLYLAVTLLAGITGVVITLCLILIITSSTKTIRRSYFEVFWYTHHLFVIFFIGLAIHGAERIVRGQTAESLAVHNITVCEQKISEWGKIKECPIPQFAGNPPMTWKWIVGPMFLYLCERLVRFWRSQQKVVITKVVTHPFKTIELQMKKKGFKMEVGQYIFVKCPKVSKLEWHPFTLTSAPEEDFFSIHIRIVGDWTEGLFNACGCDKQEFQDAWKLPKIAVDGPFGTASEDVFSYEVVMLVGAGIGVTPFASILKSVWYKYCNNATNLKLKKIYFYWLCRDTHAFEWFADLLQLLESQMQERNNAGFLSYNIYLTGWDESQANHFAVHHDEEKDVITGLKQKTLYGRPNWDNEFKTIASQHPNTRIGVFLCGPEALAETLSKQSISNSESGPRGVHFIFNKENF

[9] = biological target: NADPH oxidase 4 (Homo sapiens) (UniProt Q9NPH5); assay: compounds shifting NOX4 Amplex Red fluorescence – cell-based, HEK293-NOX4, tetracycline-induced, NOX inhibitor project, primary screen (AID 1160); settings: HEK293-NOX4, Amplex Red H2O2 fluorescence, 45 min; higher = more signal, called active from +8 up or from −8 down
NADPH oxidase 4 (Homo sapiens), sequence (Q9NPH5 whole entry, looked up): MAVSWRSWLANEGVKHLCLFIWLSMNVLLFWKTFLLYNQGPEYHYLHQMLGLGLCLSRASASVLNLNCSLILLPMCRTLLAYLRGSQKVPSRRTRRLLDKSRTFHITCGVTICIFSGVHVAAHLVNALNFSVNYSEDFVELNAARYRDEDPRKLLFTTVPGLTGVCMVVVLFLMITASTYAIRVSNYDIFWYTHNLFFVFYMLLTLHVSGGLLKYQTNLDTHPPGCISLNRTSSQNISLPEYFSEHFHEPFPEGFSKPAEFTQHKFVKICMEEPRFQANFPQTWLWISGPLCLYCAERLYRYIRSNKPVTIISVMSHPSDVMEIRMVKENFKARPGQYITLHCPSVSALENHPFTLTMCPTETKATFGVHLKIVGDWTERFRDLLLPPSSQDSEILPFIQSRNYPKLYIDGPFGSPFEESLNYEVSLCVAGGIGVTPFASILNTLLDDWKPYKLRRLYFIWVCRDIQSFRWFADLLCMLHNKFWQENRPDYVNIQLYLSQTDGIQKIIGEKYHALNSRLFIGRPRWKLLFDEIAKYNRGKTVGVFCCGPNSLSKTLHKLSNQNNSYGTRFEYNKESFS

[10] = biological target: NADPH oxidase 5 (Homo sapiens) (UniProt Q96PH1); assay: compounds shifting NOX5 Amplex Red fluorescence – cell-based, HEK293-NOX5, NOX inhibitor project, primary screen (AID 1161); settings: HEK293-NOX5, ionomycin, 45 min, higher = more signal
NADPH oxidase 5 (Homo sapiens), sequence (Q96PH1 whole entry, looked up): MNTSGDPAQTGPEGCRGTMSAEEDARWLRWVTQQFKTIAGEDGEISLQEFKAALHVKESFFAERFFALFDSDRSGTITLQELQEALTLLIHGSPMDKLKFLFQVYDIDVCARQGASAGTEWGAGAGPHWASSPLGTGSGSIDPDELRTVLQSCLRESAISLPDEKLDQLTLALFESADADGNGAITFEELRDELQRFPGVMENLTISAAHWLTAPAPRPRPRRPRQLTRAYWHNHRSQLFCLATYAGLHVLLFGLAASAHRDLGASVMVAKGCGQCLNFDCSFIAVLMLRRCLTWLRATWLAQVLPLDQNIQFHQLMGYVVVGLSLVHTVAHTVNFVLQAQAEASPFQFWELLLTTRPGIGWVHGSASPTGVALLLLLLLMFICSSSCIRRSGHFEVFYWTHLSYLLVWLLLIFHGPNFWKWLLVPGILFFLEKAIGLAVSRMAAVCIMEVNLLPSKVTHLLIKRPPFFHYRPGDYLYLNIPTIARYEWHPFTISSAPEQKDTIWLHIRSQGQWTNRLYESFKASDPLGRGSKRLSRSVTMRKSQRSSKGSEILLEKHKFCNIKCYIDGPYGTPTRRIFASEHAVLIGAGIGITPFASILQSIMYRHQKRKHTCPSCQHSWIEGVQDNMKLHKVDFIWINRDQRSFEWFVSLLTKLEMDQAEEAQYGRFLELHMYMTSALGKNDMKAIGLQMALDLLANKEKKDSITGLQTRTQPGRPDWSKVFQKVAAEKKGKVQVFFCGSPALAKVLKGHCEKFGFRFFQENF

[11] = compound effects on lung adenocarcinoma cell viability – A549, calcein-AM fluorescence, 48 h, basal, profiling panel (AID 1162); settings: higher = more signal; also: test concentration not given here
[12] = compound effects on differentiated 3T3-L1 adipocyte viability – cell-based, 3T3-L1 adipocytes, calcein-AM fluorescence, 48 h, basal, profiling panel (AID 1163); settings: 3T3-L1 adipocytes viability, higher = more signal; also: test concentration not given here
[13] = compound effects on hepatocellular carcinoma cell viability – HepG2, calcein-AM fluorescence, 48 h, basal, profiling panel (AID 1164); settings: higher = more signal; also: test concentration not given here
[14] = compound effects on multiple myeloma cell viability – MM1S, calcein-AM fluorescence, 48 h, basal, profiling panel (AID 1165); settings: higher = more signal;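 also: viability of MM1S multiple myeloma cells under basal unstimulated conditions; test concentration not given here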
[15] = calcein-AM signal in unstimulated myeloma cells – cell-based, calcein-AM fluorescence, 48 h, PK04 Diversity Set, profiling panel (AID 1166); settings: RPMI8226 myeloma viability, higher = more signal;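 also: cells grown under basal conditions without added stimulus; test concentration not given here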
[16] = JC-1 mitochondrial signal, unstimulated HepG2 cells – cell-based, JC-1 fluorescence, 24 h, 100 nL compound, profiling panel (AID 1167); settings: HepG2 mitochondrial potential, higher = more signal; also: test concentration not given here
[17] = JC-1 mitochondrial signal, unstimulated adipocytes – cell-based, JC-1 fluorescence, 3T3-L1 adipocytes, 24 h, 100 nL compound, profiling panel (AID 1168); settings: JC-1 mitochondrial fluorescence, higher = more signal, called active from +8 up or from −8 down; also: test concentration not given here
[18] = JC-1 mitochondrial signal, unstimulated myeloma cells – cell-based, JC-1 fluorescence, RPMI8226, 24 h, 100 nL compound, profiling panel (AID 1169); settings: JC-1 mitochondrial potential fluorescence, higher = more signal; also: test concentration not given here
[19] = JC-1 mitochondrial signal, unstimulated MM1S myeloma – cell-based, JC-1 fluorescence, 24 h, 100 nL compound, profiling panel (AID 1170); settings: MM1S mitochondrial potential, higher = more signal; also: test concentration not given here
[20] = resazurin metabolic signal in A549 cells – cell-based, resazurin fluorescence, 24 h, PK04 Diversity Set, profiling panel (AID 1171); settings: A549 viability, higher = more signal, called active from +8 up or from −8 down; also: test concentration not given here

SMILES	z-score [1]	composite z-score [2]	z-score [3]	z-score [4]	z-score [5]	z-score [6]	z-score [7]	z-score [8]	z-score [9]	z-score [10]	z-score [11]	z-score [12]	z-score [13]	z-score [14]	z-score [15]	z-score [16]	z-score [17]	z-score [18]	z-score [19]	z-score [20]
CCOC(=O)C[C@H]1[C@H](OC(=O)c2ccc(-c3ccccc3)cc2)[C@@H](NC(=O)c2ccccc2)c2cc(OCCCO)ccc2N1C(=O)Cc1ccc(OC)cc1	0.118 (inactive)	-0.0601	1.93 (inactive)	0.442 (inactive)	-0.113 (inactive)	0.41 (inactive)	-0.0916	1.31 (inactive)	-0.847 (inactive)	2.5	0.437	0.0615	0.66	-0.536	-0.345	2.23	0.285 (inactive)	0.157	0.617	-0.0451 (inactive)
CCC(CC)C(O)C1C=CC2C(=O)N(c3ccccc3)C(=O)C2N1Nc1ccccc1 (stereo not given)	0.878 (inactive)	0.947	4.73 (inactive)	0.696 (inactive)	0.301 (inactive)	0.95 (inactive)	-0.709	-0.588 (inactive)	-3.29 (inactive)	-3.4	0.857	-1.31	1.72	-0.127	-0.092	-1.48	-2.32 (inactive)	0.0116	-0.403	0.328 (inactive)
CCCC(=O)N(CCc1c[nH]c2ccccc12)[C@@H]1CC(C(=O)NCCO)=C[C@H](Oc2c(I)cc(CO)cc2OC)[C@H]1O	1.57 (inactive)	-0.275	13.2 (active)	1.47 (inactive)	2.04 (inactive)	0.501 (inactive)	0.968	-0.674 (inactive)	1.07 (inactive)	1.16	0.0593	-0.0939	0.0635	0.704	0.0598	0.149	-0.937 (inactive)	-0.178	-1.49	-0.558 (inactive)
CC(c1ccccc1)C(O)C1C=CC2C(=O)N(C)C(=O)C2N1NC(=O)OC(C)(C)C (stereo not given)	-0.288 (inactive)	0.839	0.667 (inactive)	0.871 (inactive)	-0.344 (inactive)	0.508 (inactive)	-0.683	-0.326 (inactive)	-0.289 (inactive)	-1.2	-0.431	0.173	-0.527	-0.391	-0.347	-0.741	-0.439 (inactive)	-0.104	0.772	0.866 (inactive)
O=C1C2C=CC(C(O)C=Cc3ccc([N+](=O)[O-])cc3)N(Nc3ccccc3F)C2C(=O)N1c1ccccc1 (stereo not given)	-1.37 (inactive)	0.329	13.1 (active)	3.11 (inactive)	0.105 (inactive)	1.59 (inactive)	-0.832	-1.43 (inactive)	-3.02 (inactive)	-3.26	-0.212	-0.846	-0.0729	-1.45	-0.343	-1.33	-1.55 (inactive)	-0.22	-1.54	0.0067 (inactive)
COc1ccc(C(O)C2C=CC3C(=O)N(C)C(=O)C3N2N(c2ccccc2)c2ccccc2)c2ccccc12 (stereo not given)	-1.24 (inactive)	0.407	1.24 (inactive)	1.4 (inactive)	0.39 (inactive)	1.32 (inactive)	-1.19	-0.549 (inactive)	-0.247 (inactive)	-0.716	-0.303	-1.6	0.943	0.149	0.2	-0.979	-0.14 (inactive)	0.545	-0.67	-0.738 (inactive)
COCCOC(=O)N1C(=O)[C@@]2(c3cc(C#CC4(O)CCCCCC4)ccc31)[C@H](C(=O)Nc1nc3ccccc3s1)[C@H]1C(=O)O[C@H](c3ccccc3)[C@H](c3ccccc3)N1[C@@H]2c1ccccc1OCCO	0.736 (inactive)	0.282	2.48 (inactive)	1.81 (inactive)	0.895 (inactive)	0.948 (inactive)	0.476	1.85 (inactive)	0.572 (inactive)	0.908	1.29	1.14	-0.333	-2.18	-3.42	-3.05	1.47 (inactive)	-0.866	-0.876	-0.511 (inactive)
CCOC(=O)C1=CC[C@@H](c2ccc(C(F)(F)F)cc2)N(S(=O)(=O)c2ccc(C)cc2)[C@H]1c1ccccc1	-0.734 (inactive)	0.373	1.62 (inactive)	1.61 (inactive)	0.84 (inactive)	0.828 (inactive)	-0.356	0.803 (inactive)	-0.658 (inactive)	-0.601	-0.664	-1.01	0.0691	-2.36	-1.95	-1.59	0.154 (inactive)	-1.11	-3.18	0.138 (inactive)
CCOC(=O)C1=CC[C@H]2C(=O)N(c3ccccc3)C(=O)[C@@H]12	-1.58 (inactive)	0.0027	0.399 (inactive)	0.772 (inactive)	0.692 (inactive)	0.339 (inactive)	-0.743	-0.234 (inactive)	-2.03 (inactive)	-2.36	-0.538	-0.405	0.229	-0.472	0.217	-1.8	-1.28 (inactive)	-0.00668	0.371	0.396 (inactive)
C#CCNCc1ccccc1	-0.131 (inactive)	-0.235	0.229 (inactive)	0.876 (inactive)	-0.116 (inactive)	0.409 (inactive)	-0.255	-12.1 (active)	-0.493 (inactive)	0.615	-0.29	-0.0255	0.331	0.612	-0.523	-0.221	-0.815 (inactive)	-0.804	-0.00594	0.0196 (inactive)
C=C(CCCC)/C(=C/C[C@H](OC(C)=O)c1ccccc1OCCO)c1cnc2ccccc2c1	-0.413 (inactive)	-0.0054	17.5 (active)	2.17 (inactive)	1.32 (inactive)	0.996 (inactive)	-0.0149	-1.41 (inactive)	-0.361 (inactive)	-1.62	0.615	-0.466	0.0984	-3.37	-2.83	1.14	-1.26 (inactive)	-0.247	-0.172	-0.344 (inactive)
O=c1cccc(-c2ccccc2Cl)o1	-0.685 (inactive)	-0.456	0.298 (inactive)	0.585 (inactive)	-0.187 (inactive)	0.414 (inactive)	-0.767	0.182 (inactive)	-0.914 (inactive)	0.863	0.586	0.528	0.614	-1.04	0.0055	-0.98	-0.428 (inactive)	-0.103	0.304	-0.0719 (inactive)
COC(=O)[C@@]1(Cc2ccccc2)[C@H]2c3cc(C(=O)N4CCCC4)n(Cc4ccc(O)c(OC)c4)c3C[C@H]2CN1C(=O)c1ccccc1	-1.64 (inactive)	0.0147	3.85 (inactive)	0.496 (inactive)	0.393 (inactive)	0.618 (inactive)	-0.347	-2.57 (inactive)	-6.07 (inactive)	-3.82	0.114	0.0713	0.876	-1.27	-1.65	0.848	-1.63 (inactive)	0.332	-0.601	-1.5 (inactive)
O=C1C2C=CC(C(O)c3ccc(-c4ccccc4)s3)N(Nc3ccccc3)C2C(=O)N1c1ccccc1 (stereo not given)	-0.517 (inactive)	0.591	8.45 (active)	2.11 (inactive)	0.214 (inactive)	1.1 (inactive)	-0.505	-0.986 (inactive)	-3.23 (inactive)	-0.493	-0.574	-1.35	0.128	-0.338	-1.45	-1.75	0.0226 (inactive)	0.054	-0.271	0.0364 (inactive)
COC(=O)c1c2oc(c1C(=O)OC)C(=O)N[C@@H](C(C)C)Cn1cc(nn1)C1(CCCCC1)NC(=O)N[C@H](CO)CC2	2.15 (inactive)	-0.146	1.1 (inactive)	0.782 (inactive)	0.144 (inactive)	0.36 (inactive)	0.223	0.644 (inactive)	0.758 (inactive)	-0.124	1.31	-0.32	0.0744	-0.11	0.823	1.62	0.024 (inactive)	-0.159	0.3	1.15 (inactive)
CN(C)CCCC[C@@H]1NC(=O)[C@H]2C[C@@H](C(=O)NCCCCCN)[C@@H](c3cccc(OCCO)c3)N2C1=O	0.675 (inactive)	1.28	1.9 (inactive)	0.112 (inactive)	-1.16 (inactive)	0.129 (inactive)	0.204	0.653 (inactive)	0.222 (inactive)	1.52	0.227	0.167	-0.42	-1.44	0.537	1.28	1.18 (inactive)	0.51	1.26	0.123 (inactive)
O=C1C2C=CC(C(O)c3c(F)cccc3Cl)N(Nc3ccccc3F)C2C(=O)N1c1ccccc1 (stereo not given)	-0.775 (inactive)	0.19	6.75 (inactive)	1.57 (inactive)	0.303 (inactive)	1.1 (inactive)	-0.514	-1.43 (inactive)	-4.43 (inactive)	-2.84	-0.505	-1.08	-0.257	0.278	-0.0072	-1.03	-0.217 (inactive)	-0.277	-0.298	-0.103 (inactive)
NC(=O)[C@@H]1[C@H]2C(=O)O[C@H](c3ccccc3)[C@H](c3ccccc3)N2[C@H](c2ccc(OCCO)cc2)[C@@]12C(=O)Nc1ccc(C#CC3=CCCCC3)cc12	1.96 (inactive)	0.189	3 (inactive)	0.651 (inactive)	-1.59 (inactive)	-0.198 (inactive)	1.1	0.814 (inactive)	0.68 (inactive)	2.3	-0.985	1.06	-3.51	-3.28	-4.06	-2.81	0.396 (inactive)	-0.834	-1.71	-1.01 (inactive)
O=C1C2C=CC(C(O)c3ccc4c(c3)OCO4)N(Nc3ccc([N+](=O)[O-])cc3)C2C(=O)N1c1ccccc1 (stereo not given)	-0.81 (inactive)	-0.101	18.1 (active)	3.98 (inactive)	1.4 (inactive)	1.66 (inactive)	-0.363	-1 (inactive)	-3.31 (inactive)	-2.1	-0.649	-1.09	0.199	0.259	-0.169	-0.941	-0.856 (inactive)	0.575	-0.77	-0.0894 (inactive)
